Results on 53 compounds are retold here after PubChem BioAssay AID2685 (National Center for Advancing Translational Sciences (NCATS), 2010).

SMILES strings stand for the structures. Hit rate of the full screen: of about 320,000 compounds, about 2,100 (0.66%) were called active. Another 53% or so got no clear call; they are omitted. Calls follow the shape of the dose curve; as a rule, active = well fitted inhibition curve with a large enough effect in the signal ratio, with a control signal flat (not every such curve was filed as active); inconclusive = small, poorly fitted or top-dose-only effect, or effect the other way, or a change in a side signal; inactive = flat fitted curve, though single readings scatter; the % refers to the signal ratio. Many of the other results were omitted from the sample, so actives are more common in it than they were.
Potency is read from the fitted curve at half-maximal effect.

A short description of this experiment: qHTS Assay for Lipid Storage Modulators in Drosophila S3 Cells.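 As to cell number change: cells counted by Cell Tracker Red CMTPX staining in the red channel.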 As to lipid storage change, negative = inhibition: % is scaled to controls: 0 for no effect and ±100 for the full control effect. The settings on record: BODIPY lipid droplet fluorescence, 18-24 h, cells fed with added oleic acid; cell number change: measured here: cell count max response; series mostly up to 46.1 µM; lipid storage change, negative = inhibition: at the top concentration. An outline of the steps:
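Laser-scanning cytometry quantifies lipid droplet accumulation (500–530 nm total intensity; droplet/cell object ratio) in oleic acid-fed (400 uM added) Drosophila S3 cells treated with a concentration series. 20 uM Triacsin C defined 100% inhibition.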
In general terms: In qHTS, concentration-response curves come from the screen itself.
For the compound `Cc1ccc(S(=O)(=O)N2CCC(C(=O)Nc3ccccc3N3CCCC3)CC2)cc1`, the “lipid storage change, negative = inhibition” value was 10.2% (inactive).

In the case of `O=C(c1ccc(C#CC2(O)CCCCC2)cc1)N1CCOCC1`, the outcome was inactive and the cell number change is 5.75%. `Cc1ccc(OCC(=O)N2CCN(C(=O)Cc3ccccc3)CC2)cc1`: the “lipid storage change, negative = inhibition” value is 9.56% (inactive) and the cell number change is 24.1%. On to `CN(C(=O)c1ccccc1Cl)c1ccccc1`, for which the outcome was inactive.

As for `O=C(O)C1CCCN1C(=O)Nc1ccc(F)cc1` (stereo not drawn), the Potency was 6.51 µM (active) and the cell number change is 1.35%. For the compound `CC(CNC(=O)CCC(=O)N1CCOc2ccc(Cl)cc21)c1ccccc1` (stereo not drawn), the Potency was 0.92 µM (active) and the cell number change was -20.2%.

With `O=C(Nc1ccccc1N1CCN(C(=O)c2ccccc2)CC1)c1cccc(Cl)c1`, the “lipid storage change, negative = inhibition” value was 0.483% (inactive) and the cell number change stood at -6.81%.

`COCCNC(=O)CSc1nc2ccccc2c(=O)n1CCC(=O)NCCc1ccc(OC)c(OC)c1`: the “lipid storage change, negative = inhibition” value was -6.85% (inactive) and the cell number change stood at -7%.

With `Cc1nc2ccccn2c1C(=O)NNC(=O)Nc1ccccc1`, the “lipid storage change, negative = inhibition” value was -3.05% (inactive). Take `Cc1nc(CN2CCCC2=NC#N)n(-c2ccccc2)n1`: the “lipid storage change, negative = inhibition” value was -0.104% (inactive) and the cell number change turned out to be 7.55%. Turning to `COc1ccc2[nH]c(=O)c(CNc3ccc(C)cc3C)cc2c1`, the “lipid storage change, negative = inhibition” value was 7.28% (inactive) and the cell number change was found to be -6.94%. On the same counts, the results for `O=C(NCCCN1CCOCC1)C(=O)NCCc1ccccc1` are 0.98% (inactive) and -0.52%. For the compound `C=CCN1C(=O)C(CC(=O)NCC)SC1=Nc1ccccc1OC` (stereo not drawn), the compound was called inactive and the cell number change is -0.552%. With `CCN(CC)S(=O)(=O)c1cc(C(=O)n2cccn2)c(Cl)cc1Cl`, the Potency was 4.61 µM (active) and the cell number change is -0.259%.

For the compound `CCOC(=O)N1CCC(NC(=O)c2ccc3c(c2)N(C)C(=O)/C(=C/c2cccc(OC)c2)S3)CC1`, the Potency is 2.91 µM (active) and the cell number change was -26%. Regarding `O=C(N/N=C/c1ccccc1)c1ccc(NC(=O)c2ccc(F)cc2)cc1`, the compound was classed as inactive and the cell number change amounted to 8.73%. With `CCN(CC)S(=O)(=O)c1cc(C(=O)Nc2cccnc2Cl)ccc1Cl`, the compound was classed as inactive.

Consider `CC(=O)Nc1ccc(S(=O)(=O)N2CCCN(S(=O)(=O)c3ccc(C)cc3)CC2)cc1`, for which the “lipid storage change, negative = inhibition” value is -13.6% (inactive) and the cell number change is -14.2%. On the same counts, the results for `Cc1ccc(C(=O)c2c(NC(=O)c3cccnc3)sc3c2CCCC3)cc1` are -14% (inactive) and 17.7%. In the same order, the values of `COc1ccc(CCNS(=O)(=O)c2ccc([N+](=O)[O-])cc2)cc1OC` are 23.7% (inactive) and 0.785%.

In the case of `Cc1cccc(NS(=O)(=O)c2ccc(C(=O)N3CCC3)cc2)c1C`, the “lipid storage change, negative = inhibition” value was 21.3% (inactive) and the cell number change worked out at 19.3%. For `COc1ccc2c(c1)c1nnc(SCC(=O)NC3CC3)nc1n2C`, the Potency was 1.46 µM (active) and the cell number change was -8.55%. For the compound `NC(=O)C1CCN(c2ccnc3cc(Cl)ccc23)CC1`, the “lipid storage change, negative = inhibition” value was -18.4% (inactive) and the cell number change was -7.1%. In the same order, the values of `COC(=O)c1cn(CC(=O)N2C(C)CCCC2C)c2ccccc12` (stereo not drawn) are 1.45% (inactive) and 9.64%. Take `Cc1ccccc1N(CC(=O)NC1CCCC1)C(=O)c1csnn1`: the “lipid storage change, negative = inhibition” value is 0.767% (inactive) and the cell number change amounted to -1.91%.

Turning to `CCN1CCN(c2ccc([N+](=O)[O-])c(Sc3nc4ccccc4[nH]3)c2)CC1`, the “lipid storage change, negative = inhibition” value was -3.58% (inactive) and the cell number change is -7.24%.

As to `Cc1ccc(NC(=O)C(C)OC(=O)COc2cccc(C(F)(F)F)c2)cc1` (stereo not drawn), the “lipid storage change, negative = inhibition” value was 4.89% (inactive) and the cell number change is 3.29%. On the same counts, the results for `CC1CCCCN1S(=O)(=O)c1ccc2c(c1)CCN2C(=O)CCC(=O)O` (stereo not drawn) are -8.2% (inactive) and 10%. `COc1cccc(N2CCN(CC(=O)Nc3ccnn3C3CCCC3)CC2)c1`: the Potency is 10.3 µM (active) and the cell number change was -10.7%. Take `COc1cccc(C(=O)Nc2nnc(S(=O)(=O)N(C)Cc3ccc(F)cc3)s2)c1`: the Potency is 29.1 µM (active) and the cell number change was -17.9%. `CN(C)CCOCCOc1ccccc1-c1ccccc1`: the “lipid storage change, negative = inhibition” value is -6.88% (inactive) and the cell number change is -9.8%. In the same order, the values of `O=S(=O)(c1ccccc1)n1ccc2ccccc21` are 14.7% (inactive) and -15.8%.

As to `COC(=O)/C=C1\SC(=Nc2ccccc2)NC1=O`, the “lipid storage change, negative = inhibition” value is -66.9% (inactive) and the cell number change was 10.6%.

Consider `O=C(O)CSCc1nc2ccccc2[nH]1`, for which the call was inactive.

In the case of `O=C(NCCO)c1cc2c([nH]c3ccccc32)c(-c2ccccc2)n1`, the “lipid storage change, negative = inhibition” value is -0.328% (inactive) and the cell number change was determined as -12.4%.

Consider `Cc1ccc(-n2nc3c(=O)n(CC(=O)NCCc4ccc(Cl)cc4)nc(C)c3c2C)cc1`, for which the “lipid storage change, negative = inhibition” value was 12.1% (inactive) and the cell number change was -10.8%. In the case of `COc1cccc(/C=C2\SC(=S)N(CCC(=O)N3CCCCC3CCO)C2=O)c1` (stereo not drawn), the Potency was 8.2 µM (active) and the cell number change is -19.7%.

Regarding `Cc1ccc(-c2cc(C(F)(F)F)n3ncc(C(=O)O)c3n2)cc1`, the “lipid storage change, negative = inhibition” value was -0.719% (inactive) and the cell number change is -10.1%. In the same order, the values of `COc1cc(C(=O)NC(C)c2ccc(S(N)(=O)=O)cc2)ccc1OCC(=O)N1CCOCC1` (stereo not drawn) are 29.2% (inactive) and 9.66%.

As to `Cc1ccc(C)n1NC(=O)c1cccc(Cl)c1`, the Potency is 20.6 µM (active). With `O=C(N/N=C/c1ccncc1)c1ccc2c(c1)OCO2`, the call was inactive and the cell number change was -3.13%.

In the case of `COc1ccc2c(c1)C(=O)N1[C@H]3c4cc(C)ccc4OC[C@@H]3[C@H](c3ccccc3)[C@]1(C)C(=O)N2`, the “lipid storage change, negative = inhibition” value was 10.4% (inactive) and the cell number change was 11.4%. In the same order, the values of `O=C(Nc1ncc(Cc2cccc(Cl)c2)s1)C1CCCO1` (stereo not drawn) are 0.772% (inactive) and -0.923%. In the same order, the values of `COc1ccc(OC)c(S(=O)(=O)N2CCC(C(=O)N3CCCCCC3)CC2)c1` are -21.6% (inactive) and 10.5%.

For the compound `Nc1ccc2c(c1)C/C(=C/c1ccco1)C2=O`, the “lipid storage change, negative = inhibition” value was 27.6% (inactive). On to `COC(=O)CNC(=O)C1CCN(S(=O)(=O)c2cnc[nH]2)CC1`, for which the Potency is 0.326 µM (active) and the cell number change was -7.96%.

On to `CN(CCCNC(=O)COc1cc(=O)n(C)c2ccccc12)Cc1ccccc1`, for which the “lipid storage change, negative = inhibition” value was 6.06% (inactive) and the cell number change is 1.19%. In the same order, the values of `COc1cccc(NC(=S)N2CCN(C)CC2)c1` are -6.39% (inactive) and -7.43%. In the same order, the values of `CS(=O)(=O)Nc1cccc(C2=NN(S(=O)(=O)c3ccccc3)C(c3ccco3)C2)c1` (stereo not drawn) are 0.748% (inactive) and -5.75%. Consider `CCCNC(=O)C1CCC(CNS(=O)(=O)c2cccc3nsnc23)CC1` (stereo not drawn), for which the “lipid storage change, negative = inhibition” value is -7.4% (inactive). Turning to `CC1Cc2ccccc2N1C(=O)CSc1ccccc1` (stereo not drawn), the “lipid storage change, negative = inhibition” value was 14.5% (inactive) and the cell number change worked out at -23.8%.

On to `CCN1CCN(CC(=O)Nc2ccc(OC(F)(F)F)cc2)CC1`, for which the “lipid storage change, negative = inhibition” value is -6.43% (inactive) and the cell number change worked out at -11.2%. On the same counts, the results for `Cc1ccc(OCC(=O)Nc2cccc(-c3nnc(-c4ccccc4)o3)c2)cc1` are -1.29% (inactive) and 1.35%.
